Experimental data: article PMC5540273 (PLoS ONE, 2017)

Test system: MLK3
Conditions: concentration: 1 μM,replicates: in singlicate; n = 1
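Also: KINOMEscan kinase panel screen.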

SMILES | %Inh [%]
Cc1cccc(-c2nc(Nc3ccncc3)c3sccc3n2)n1 [GW869641] | 19
CS(=O)(=O)Nc1ccc(-c2ccnc3[nH]ccc23)cc1 [GSK993273] | 10
Cn1ccc2ncnc(Oc3ccc(NC(=O)Nc4cccc(C(F)(F)F)c4)c(Cl)c3)c21 | 2
O=C(Nc1n[nH]c2cc(-c3ccco3)ccc12)C1CC1 [SB-737447] | 0
Cc1ccc(C(=O)Nc2ccc(Oc3ccc4nc(NC(=O)C5CC5)cn4c3)c(F)c2)c(=O)n1-c1ccccc1 | 13
Cc1n[nH]c2cc(Nc3ccnc(Nc4cccc(CN5CCOCC5)c4)n3)ccc12 [GW682569] | 58
Cn1ccc2ncnc(Oc3ccc(NC(=O)Nc4cnn(C(C)(C)C)c4)c(Cl)c3)c21 | 0
Cn1ccc2ncnc(Oc3ccc(NC(=O)Nc4cccc(C(F)(F)F)c4)c(F)c3)c21 | 32
Cl.Cl.NC[C@H](CC1CCCCC1)NC(=O)c1ccc(-c2ccnc3[nH]ccc23)s1 [GSK1581428] | 0
COc1cccc(C2=C(Nc3cccc(Cl)c3)C(=O)NC2=O)c1 [SB-341556] | 0
C[C@@H](Oc1cc(-n2cnc3cc(-c4cnn(C)c4)ccc32)sc1C(N)=O)c1ccccc1Cl [GSK580432] | 80
Cc1ccc2c(-c3ccnc(Nc4ccc(C(F)(F)F)cc4)n3)cnn2n1 [GW819776] | 3
CCn1c(-c2nonc2N)nc2cncc(Br)c21 [SB-738004] | 12
CCN1CCN(CCCC(=O)Nc2n[nH]c3nc(-c4ccc(O)cc4)c(Br)cc23)CC1 [SB-731579] | 0
CN1CCN(CCCNc2nccc(-c3c(-c4ccc(F)cc4)nn4cc(C(N)=O)ccc34)n2)CC1 [GW622475] | 12
COC(=O)c1cccc(NC(=O)NC2CCN(c3ccnc(NCc4ccc(F)cc4)n3)CC2)c1 [GSK1379860] | 0
CC(=O)c1c(-c2ccncc2)[nH]c(-c2ccncc2)c1C [GW493036] | 0
CN1CCN(CCNc2nc3cc(Oc4ccc(NC(=O)Nc5cc(C(F)(F)F)ccc5F)cc4)ccc3[nH]2)CC1.Cl.Cl [GW768504] | 0
COc1cc2ncn(-c3cc(OCC4CCCCC4)c(C(N)=O)s3)c2cc1OC [GSK204559] | 34
O=C(NCC1CC1)c1ccc(-c2cc(C(=O)NC3CC3)ccc2F)cc1 [GW810445] | 0
CS(=O)c1ccc(-c2coc3ccc(-c4n[nH]c(=O)o4)cc23)cc1 (stereo not drawn) | 0
Cc1ccn2nc(-c3ccc(F)cc3)c(-c3ccncc3)c2c1.Cl [GW457859] | 0
Cc1ccc(CC(=O)N2CCc3cc(-c4cn(C)c5ncnc(N)c45)ccc32)cc1 [GSK2634758] | 24
CCOC(=O)N1CCC(n2cnc(-c3ccc(F)cc3)c2-c2ccnc(N)n2)CC1 [SB-219952] | 27
